Measured values taken from PubChem BioAssay (Tox21).
Results filed as inconclusive are left out. Calls of active or inactive are those of the source. The call rests on the fitted dose curve. Residues, ends and D or L forms follow the SMILES beside them.

Legend:
[1] = target: Acetylcholinesterase (Homo sapiens) (UniProt P22303); assay: Acetylcholinesterase (AChE) small molecule antagonists: colormetric cell-based qHTS assay (AID 1347395); further: nearly all actives have a fitted effect of over 30% in size
How it was run: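 SH-SY5Y cells, plated overnight at 37 C, were exposed to compounds for 30 min at 37 C and 5% CO2. Acetylthiocholine plus DTNB was then added, and thiocholine from endogenous AChE was quantified colorimetrically after 90 min at 37 C.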

[2] = target: Acetylcholinesterase (Homo sapiens) (UniProt P22303); assay: Acetylcholinesterase (AChE) small molecule antagonists: enzyme-based qHTS assay (AID 1347397); conditions: Potency: AChE enzyme activity inhibition; outcome: AChE enzyme activity inhibition; further: nearly all actives have a fitted effect of over 55% in size
How it was run: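 Compound or DMSO vehicle was pin-transferred onto recombinant human AChE (50 mU/mL as dispensed) and left 30 min at room temperature. Acetylthiocholine with DTNB then started the reaction, read colorimetrically 10 min later.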

[3] = target: Acetylcholinesterase (Homo sapiens) (UniProt P22303); assay: Acetylcholinesterase (AChE) small molecule antagonists: fluorescence cell-based qHTS assay (AID 1347398); conditions: Potency: AChE activity; outcome: AChE activity; further: nearly all actives have a fitted effect of over 50% in size
How it was run: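 Using neuroblastoma SH-SY5Y cells as the enzyme source, test chemicals are preincubated 30 min at 37 C; AChE-driven acetylthiocholine cleavage is then quantified by thiocholine-dependent Thiolite Green fluorescence after 40 min at room temperature.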

[4] = target: Acetylcholinesterase (Homo sapiens) (UniProt P22303); assay: Acetylcholinesterase (AChE) small molecule antagonists: enzyme-based qHTS assay with human liver microsomes (AID 1347399); conditions: Potency: qHTS inhibition; outcome: qHTS inhibition; further: nearly all actives have a fitted effect of over 60% in size
How it was run: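 Recombinant human AChE (50 mU/mL in the enzyme mix) and human liver microsomes (0.25 mg/mL final) were preincubated with compound and NADPH (0.25 mg/mL final) for 30 min at 37 C. Acetylthiocholine/DTNB was then added; thiocholine was read colorimetrically after 10 min at room temperature.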
On the % scale 0 is the no-effect control and ±100 the full control effect.

Chain of Acetylcholinesterase (Homo sapiens) (P22303 whole entry, looked up): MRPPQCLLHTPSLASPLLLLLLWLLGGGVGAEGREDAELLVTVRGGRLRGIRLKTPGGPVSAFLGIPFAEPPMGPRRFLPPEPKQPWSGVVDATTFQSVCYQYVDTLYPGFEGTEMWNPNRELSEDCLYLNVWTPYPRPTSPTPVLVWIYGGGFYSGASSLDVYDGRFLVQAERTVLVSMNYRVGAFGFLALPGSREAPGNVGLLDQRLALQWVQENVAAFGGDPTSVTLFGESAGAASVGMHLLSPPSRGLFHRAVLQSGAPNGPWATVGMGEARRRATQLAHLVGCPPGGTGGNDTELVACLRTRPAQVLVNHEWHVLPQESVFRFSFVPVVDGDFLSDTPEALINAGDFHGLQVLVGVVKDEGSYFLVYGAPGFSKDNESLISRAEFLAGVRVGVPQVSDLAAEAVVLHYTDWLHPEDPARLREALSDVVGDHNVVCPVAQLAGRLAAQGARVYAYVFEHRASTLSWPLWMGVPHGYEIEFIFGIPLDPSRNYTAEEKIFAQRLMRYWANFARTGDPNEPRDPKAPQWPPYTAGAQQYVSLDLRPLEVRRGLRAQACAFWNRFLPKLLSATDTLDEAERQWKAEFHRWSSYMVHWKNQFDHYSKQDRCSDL

CC1CCC2CC1C2(C)C (stereo not given)
inactive: Potency [1] | Potency [2] | Potency [3] | Potency [4]

O=C1NCCN1
inactive: Potency [1] | Potency [2] | Potency [3] | Potency [4]

OCCCCl
inactive: Potency [1] | Potency [2] | Potency [3] | Potency [4]

Clc1ccccc1C(c1ccccc1)(c1ccccc1)n1ccnc1
inactive: Potency [1] | Potency [2] | Potency [3] | Potency [4]

CC(C)=CCC/C(C)=C/C(=O)O
inactive: Potency [1] | Potency [2] | Potency [3] | Potency [4]

CC(=O)CC(=O)Nc1ccc(C)cc1C
inactive: Potency [1] | Potency [2] | Potency [3] | Potency [4]

CN(C)CCC=C1c2ccccc2CCc2ccccc21
inactive: Potency [1] | Potency [2] | Potency [3] | Potency [4]

CCCc1c(OCCCCc2nn[nH]n2)ccc(C(C)=O)c1O
inactive: Potency [1] | Potency [2] | Potency [3] | Potency [4]

N#Cc1ccccc1O
inactive: Potency [1] | Potency [2] | Potency [3] | Potency [4]

Cc1cc(C(=C2C=CC(=Nc3ccc(S(=O)(=O)O)cc3S(=O)(=O)O)C=C2)c2ccc(Nc3ccc(S(=O)(=O)O)cc3)cc2)ccc1N
inactive: Potency [1] | Potency [2] | Potency [3] | Potency [4]

c1cnc2c(n1)CCCC2
inactive: Potency [1] | Potency [2] | Potency [3] | Potency [4]

C=CCCCCCCCCOC(C)=O
inactive: Potency [1] | Potency [2] | Potency [3] | Potency [4]

CC(C)=CCOC(=O)c1ccccc1
inactive: Potency [1] | Potency [2] | Potency [3] | Potency [4]

C=CC/C=C/C
inactive: Potency [1] | Potency [2] | Potency [3] | Potency [4]

O=C1NCCN1CCO
inactive: Potency [1] | Potency [2] | Potency [3] | Potency [4]

COCc1c(C(C)C)nc(C(C)C)c(/C=C/[C@@H](O)C[C@@H](O)CC(=O)O)c1-c1ccc(F)cc1
inactive: Potency [1] | Potency [2] | Potency [3] | Potency [4]

CC1=CC(=O)CC(C)(C)C1(O)/C=C/C(C)=C\C(=O)O (stereo not given)
inactive: Potency [1] | Potency [2] | Potency [3] | Potency [4]

CC(C)c1ccccc1C(C)C
inactive: Potency [1] | Potency [2] | Potency [3] | Potency [4]

CCCOC(=O)c1ccccc1
inactive: Potency [1] | Potency [2] | Potency [3] | Potency [4]

COC(=O)CCCC(=O)OC
inactive: Potency [1] | Potency [2] | Potency [3] | Potency [4]

C=C[C@@]1(C)CC(=O)[C@]2(O)[C@@]3(C)[C@@H](O)CCC(C)(C)[C@@H]3[C@H](O)[C@H](OC(C)=O)[C@@]2(C)O1
inactive: Potency [1] | Potency [2] | Potency [3] | Potency [4]

CCOC(=O)[C@H](CCc1ccccc1)N[C@@H](C)C(=O)N(CC(=O)O)C1Cc2ccccc2C1
inactive: Potency [1] | Potency [2] | Potency [3] | Potency [4]

O=C(O)c1ccccc1C(=O)OCc1ccccc1
inactive: Potency [1] | Potency [2] | Potency [3] | Potency [4]

CCCCC/C=C\C/C=C\CCCCCCCC(=O)O
inactive: Potency [1] | Potency [2] | Potency [3] | Potency [4]

OCCCCCCCCCCCCBr
inactive: Potency [1] | Potency [2] | Potency [3] | Potency [4]

Oc1cccc(O)c1
inactive: Potency [1] | Potency [2] | Potency [3] | Potency [4]

NCCN1CCNCC1
inactive: Potency [1] | Potency [2] | Potency [3] | Potency [4]

O=C1Nc2ccc([N+](=O)[O-])cc2C1=O
inactive: Potency [1] | Potency [2] | Potency [3] | Potency [4]

O=C1C(c2[nH]c3ccccc3c2O)=Nc2ccccc21
inactive: Potency [1] | Potency [2] | Potency [3] | Potency [4]

O=c1[nH]cnc2[nH]ncc12
inactive: Potency [1] | Potency [2] | Potency [3] | Potency [4]

COc1cc(O)cc(O)c1
inactive: Potency [1] | Potency [2] | Potency [3] | Potency [4]

CC(C)[C@@H]1CC[C@@H](C)CC1=O
inactive: Potency [1] | Potency [2] | Potency [3] | Potency [4]

C=C(C)C(=O)OCC(CC)(COC(=O)C(=C)C)COC(=O)C(=C)C
inactive: Potency [1] | Potency [2] | Potency [3] | Potency [4]

CC(C)(N)C#N
inactive: Potency [1] | Potency [2] | Potency [3] | Potency [4]

Cc1cccc2n[nH]nc12
inactive: Potency [1] | Potency [2] | Potency [3] | Potency [4]

CN1CC(=O)N/C1=N/C(=O)Nc1cccc(Cl)c1
inactive: Potency [1] | Potency [2] | Potency [3] | Potency [4]

CO[C@@H]1[C@@H](OC(N)=O)[C@@H](O)[C@H](Oc2ccc3c(O)c(NC(=O)c4ccc(O)c(CC=C(C)C)c4)c(=O)oc3c2C)OC1(C)C
inactive: Potency [1] | Potency [2] | Potency [3] | Potency [4]

CN1Cc2c(N)cccc2C(c2ccccc2)C1 (stereo not given)
inactive: Potency [1] | Potency [2] | Potency [3] | Potency [4]

Nc1ccc(Oc2ccc(Cl)cc2)cc1
inactive: Potency [1] | Potency [2] | Potency [3] | Potency [4]

C=C1[C@H]2CC[C@@H]3[C@H]2C(C)(C)CCC[C@]13C
inactive: Potency [1] | Potency [2] | Potency [3] | Potency [4]

CCC(C)(C)C1CCC(OC)CC1 (stereo not given)
inactive: Potency [1] | Potency [2] | Potency [3] | Potency [4]

Cc1cnccn1
inactive: Potency [1] | Potency [2] | Potency [3] | Potency [4]

CCCCC1CCC(O)CC1 (stereo not given)
inactive: Potency [1] | Potency [2] | Potency [3] | Potency [4]

Cc1c(C)c2c(c(C)c1O)CCC(C)(COc1ccc(CC3SC(=O)NC3=O)cc1)O2 (stereo not given)
inactive: Potency [1] | Potency [2] | Potency [3] | Potency [4]

O=C(O)c1ccccc1NCCc1ccccc1
inactive: Potency [1] | Potency [2] | Potency [3] | Potency [4]

CCCCCCCCCCC(CO)CCCCCCCC (stereo not given)
inactive: Potency [1] | Potency [2] | Potency [3] | Potency [4]

CC(C)CCCCCCOC(=O)c1ccc(C(=O)OCCCCCCC(C)C)c(C(=O)OCCCCCCC(C)C)c1
inactive: Potency [1] | Potency [2] | Potency [3] | Potency [4]

C=C(C)C(=O)OCCCCCC
inactive: Potency [1] | Potency [2] | Potency [3] | Potency [4]

c1ccc(Nc2ccccc2)cc1
inactive: Potency [1] | Potency [2] | Potency [3] | Potency [4]

COC(=O)[C@H](Cc1ccccc1)NC(=O)[C@@H](N)CC(=O)O (H-Asp-Phe-OMe)
inactive: Potency [1] | Potency [2] | Potency [3] | Potency [4]

CCCCCCc1ccc(O)cc1O
inactive: Potency [1] | Potency [2] | Potency [3] | Potency [4]

CC(=O)C1C(=O)C=C(C)OC1=O (stereo not given)
inactive: Potency [1] | Potency [2] | Potency [3] | Potency [4]

CCO[Si](CCC#N)(OCC)OCC
inactive: Potency [1] | Potency [2] | Potency [3] | Potency [4]

CN(C)c1ccc(CCO)cc1
inactive: Potency [1] | Potency [2] | Potency [3] | Potency [4]

CC/C=C\CCCCCO
inactive: Potency [1] | Potency [2] | Potency [3] | Potency [4]

c1ccc2ccccc2c1
inactive: Potency [1] | Potency [2] | Potency [3] | Potency [4]

CCn1cc(C(=O)O)c(=O)c2cc(F)c(N3CCN(C)CC3)cc21
inactive: activity, negative = inhibition [1] 2.04% [at 23.6 µM] | activity change, negative = inhibition [2] -0.504% [at 23.6 µM] | activity change, negative = inhibition [3] 2.98% [at 23.8 µM] | activity change, negative = inhibition [4] -0.336% [at 23.6 µM]

CC(C)(CO)C(O)C(=O)NCCCO (stereo not given)
inactive: Potency [1] | Potency [2] | Potency [3] | Potency [4]

COc1ccc(N)c(OC)c1
inactive: Potency [1] | Potency [2] | Potency [3] | Potency [4]

CC1(C)O[C@@H]2C[C@H]3[C@@H]4C[C@H](F)C5=CC(=O)C=C[C@]5(C)[C@H]4[C@@H](O)C[C@]3(C)[C@]2(C(=O)CO)O1
inactive: Potency [1] | Potency [2] | Potency [3] | Potency [4]
